# Test results: the supplement of paper PMC6555819
# What was measured:
# Assay in all cases: PBM binding z-score (relative to random genomic background probes); higher = stronger binding; sequences stand for … in GC…GCGATTGACAGCGTAGAATGAAGG
# [1] = tested on: FXR:RXRa (NR concentration 270 nM, RXRa partner concentration 90 nM)
# Procedure, shortened: (§1)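 Binding z-scores were set against random background probes. The data came from custom Agilent 4×180K protein-binding microarrays carrying double-stranded probes with 34-nt variable regions, incubated 1 h with ligand-free nuclear receptor dimers. Partner-specific antibodies detected binding, and scanned fluorescence was regression-normalized.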
# [2] = tested on: LXRa:RXRa (NR concentration 270 nM, RXRa partner concentration 90 nM)
# Procedure, shortened: as §1
# [3] = tested on: LXRa homodimer (NR concentration 270 nM)
# Procedure, shortened: as §1
# [4] = tested on: LXRb:RXRa (NR concentration 270 nM, RXRa partner concentration 90 nM)
# Procedure, shortened: as §1
# [5] = tested on: LXRb homodimer (NR concentration 270 nM)
# Procedure, shortened: as §1
# [6] = tested on: PPARa:RXRa (NR concentration 270 nM, RXRa partner concentration 90 nM)
# Procedure, shortened: as §1
# [7] = tested on: PPARg:RXRa (NR concentration 180 nM, RXRa partner concentration 90 nM)
# Procedure, shortened: as §1
# [8] = tested on: PPARg:RXRa 270nM:90nM, anti-RXR (NR concentration 270 nM, RXRa partner concentration 90 nM)
# Procedure, shortened: as §1
# [9] = tested on: PPARg:RXRa 30nM:10nM, anti-RXR (NR concentration 30 nM, RXRa partner concentration 10 nM)
# Procedure, shortened: as §1
# [10] = tested on: PPARg:RXRa 90nM:30nM, anti-RXR (NR concentration 90 nM, RXRa partner concentration 30 nM)
# Procedure, shortened: as §1
# [11] = tested on: PPARg:RXRa DBDmut IVT, anti-RXR (DBD mutation: RXRa K156A/R161A, NR concentration 270 nM, RXRa partner concentration 90 nM)
# Procedure, shortened: as §1
# [12] = tested on: PPARg:RXRa IVT, anti-PPARg (NR concentration 270 nM, RXRa partner concentration 90 nM)
# Procedure, shortened: as §1
# [13] = tested on: PPARg DBDmut:RXRa IVT, anti-PPARg (DBD mutation: PPARg1 K132A/R137A, NR concentration 270 nM, RXRa partner concentration 90 nM)
# Procedure, shortened: as §1
# [14] = tested on: PPARg DBDmut IVT, anti-PPARg (DBD mutation: PPARg1 K132A/R137A, NR concentration 270 nM)
# Procedure, shortened: as §1
# [15] = tested on: PPARg homodimer (NR concentration 180 nM)
# Procedure, shortened: as §1
# [16] = tested on: PXR:RXRa (NR concentration 270 nM, RXRa partner concentration 90 nM)
# Procedure, shortened: as §1
# [17] = tested on: PXR homodimer (NR concentration 270 nM)
# Procedure, shortened: as §1
# [18] = tested on: RARa:RXR (NR concentration 270 nM, RXRa partner concentration 90 nM)
# Procedure, shortened: as §1
# [19] = tested on: RARa homodimer (NR concentration 270 nM)
# Procedure, shortened: as §1
# [20] = tested on: RARb:RXRa (NR concentration 270 nM, RXRa partner concentration 90 nM)
# Procedure, shortened: as §1
Sequence,PBM binding z-score [1],PBM binding z-score [2],PBM binding z-score [3],PBM binding z-score [4],PBM binding z-score [5],PBM binding z-score [6],PBM binding z-score [7],PBM binding z-score [8],PBM binding z-score [9],PBM binding z-score [10],PBM binding z-score [11],PBM binding z-score [12],PBM binding z-score [13],PBM binding z-score [14],PBM binding z-score [15],PBM binding z-score [16],PBM binding z-score [17],PBM binding z-score [18],PBM binding z-score [19],PBM binding z-score [20]
GCTAGCAGGCCGTTTGGGTCACTCAATGACGGGC,0.0511,-0.392,-0.828,-0.0413,-1.11,0.602,-0.107,-0.514,-0.56,-0.437,-0.553,-0.27,-1.62,-1.46,-0.598,0.292,-0.556,0.575,-1.38,1.14
CCAGACAGGTGAAAGGCAACTCAGTCTGGTACGC,-0.102,0.0112,-0.327,0.0509,-0.597,1.7,2.49,3.2,1.12,2.8,0.767,1.08,0.0608,-0.556,0.466,-0.0216,-0.296,0.0824,0.0834,0.639
CGTCAAAGTTCAACTAAGGTAACCTAAAGCACGC,7.07,6.1,4.45,4.4,2.21,5.35,5.27,5.95,2.33,4.85,0.618,2.35,0.979,1.12,5.46,6.07,4.78,5.01,2.75,5.31
CGAAATAGGTCATCCAGGACAGTGAATACATTGA,5.99,4.69,1.25,3.8,0.842,5.87,7.32,6.78,4.39,6.21,7.78,7.89,2.68,2.13,2.1,3.15,1.18,3.92,1.27,4.59
GCGACTGGGGCATCCGCAGGTTACCATAACTTAA,-0.134,-0.356,-0.324,0.722,-0.515,1.06,0.756,0.848,-0.543,0.0228,3.8,3.27,-1.11,-0.898,-0.268,0.263,-0.637,0.49,-1,0.89
CGTCCAAGGTCAGAAAGGTCAGTGAATGCCGAGT,5.85,5,3.05,4.56,0.524,4.94,3.36,4.31,0.967,2.8,1.91,3.14,-0.203,-0.0818,3.94,6.06,10.7,5.92,3.03,5.34
ACTAGTTGGTCAGCTGAGGTGACACACAATTCGG,1.58,0.508,-0.0551,0.499,-0.125,1.27,1.16,0.582,-0.235,0.398,1.56,2,0.518,0.422,0.486,0.897,0.101,1.27,-0.129,1.45
ATATGTCGGTTATCGGGTCATTCAGTTTGCGCAT,2.49,2.52,1.64,2.54,0.586,3.3,2.53,2.94,0.785,2.19,3.75,4.28,1.98,2.05,2.12,3.32,7.06,3.02,0.924,2.11
GCTATTAGTTCAAAGGGCAACCGAATGATTCTCG,2.78,2.89,0.929,2.17,0.2,3.79,4.51,5.96,5.32,6.42,0.957,1.81,0.146,0.19,2.2,3.21,1.29,4.32,1.11,3.3
TCTAGTTGGTCACGGAGGTGACACACGACGGGTA,1.04,0.805,-0.0469,0.335,0.00515,1.43,1.64,1.98,2.83,2.24,2.02,3.37,1.22,0.542,1.15,0.71,-0.119,0.781,0.338,1.82
CCTCGGAGGACAGAAGGTCACAGCTGTCCGCTTT,2.65,3.33,0.899,2.27,-0.713,3.54,0.989,2.62,-0.00709,1.83,0.643,1.32,-1.36,-2.05,2.05,3.33,-0.204,4.13,1.25,3.77
CCTTGCAGGCCAATCTGGGTCACTCAAGGCTTGA,0.555,1.37,-0.554,1.1,-0.539,3.31,2.29,2.35,-0.0639,1.2,4.87,5.67,0.0467,-0.339,0.973,1.02,-0.543,1.59,-0.229,1.53
TAGTCTAGGTCATGCGGGCCAGTATAGTGTCGGC,4.02,3.48,1.36,1.76,1.87,3.92,4.97,4.56,1.78,3.81,5.79,6.05,2.08,2.16,1.27,1.58,0.355,2.07,0.351,3.85
